# Measured values: PubChem BioAssay (NCATS)
# Values joined by “and” are separate entries in the source; they are usually repeats but may differ in a detail not shown here. Equal values may be shown once. Results filed as inconclusive are left out. Active and inactive are the calls of the source. Calls come from the whole dose curve.
# Assay: qHTS Assay for Lipid Storage Modulators (AID 1519); for activity change, negative = inhibition: % is set by controls: 0 for no effect and ±100 for the full control effect
# Details: Drosophila S3 cells, BODIPY lipid droplet/cell ratio, laser cytometry, cells loaded with oleic acid
# Source text: NIH Molecular Libraries Probe Production Centers Network [MLPCN]
# NIH Chemical Genomics Center [NCGC]
# Assay Submitter (PI): Beller, Mathias; Max-Planck-Institut fur Biophysikalische Chemie
# NCGC Assay Overview: Storing lipids as a reservoir for energy or the anabolism of elementary metabolites is a common feature of probably all cells and is conserved from bacteria to humans. The universal cellular lipid storage organelle is the so-called lipid storage droplet (LD). Although ubiquitous, LDs share a simple structure composed of a hydrophobic core that harbors the storage lipids, which is shielded by a droplet-specific phospholipid monolayer to which proteins are attached. The current model of LD biogenesis involves an incorporation of the lipid core into the membrane leaflets of the endoplasmic reticulum (ER) followed by a subsequent budding-like maturation of a LD, which ultimately pinches off. Once released, LD volume can increase by localized lipogenesis or fusion of existing droplets. Storage lipids are re-mobilized enzymatically by lipase activity. Lipase regulation in the adipocyte is heavily studied and involves multiple components including catecholamine signaling, the LD-associated proteins Perilipin and comparative gene identification-58 (CGI-58) and at least two lipases named hormone sensitive lipase (HSL) and adipocyte triglyceride lipase (ATGL). LD regulation outside of the adipocyte is poorly understood and only few components are known. However, there is an urgent need to learn more about ectopic fat depots as mislocalized storage of lipids, for example in the liver or muscle, is an eminent health problem associated with insulin resistance or the metabolic syndrome. We developed a laser-scanning cytometer assay to enable 1,536-well screening and combined the results of the small molecules screen with an RNAi database based on lipid storage.
# NCGC Assay Protocol Summary:
# We dispensed 4 uL of cells at 1.25 x 10^6 cells/mL into LoBase Aurora COC 1,536-well plates (black walled, clear bottom) with a bottle-valve solenoid-based dispenser (Aurora) to obtain 5,000 cells/well. Triacsin C (Sigma-Aldrich T-4540), an inhibitor of long-chain fatty acyl CoA synthetase that blocks synthesis of triglycerides, was used as a positive control for lipid under-storage. A total of 23 nL of compound solution of different concentrations were transferred to the assay plates using a Kalypsys pin tool equipped with a 1,536-pin array containing 10-nL slotted pins (FP1S10, 0.457-mm diameter, 50.8 mm long; V&P Scientific). One microliter of oleic acid (400 uM) was added, and the plate was lidded with stainless steel rubber gasket lined lids containing pinholes. […] Fluorescence was detected by excitation of the fluorophores with a 488-nm laser on an Acumen Explorer (TTP Lab Tech). The total intensity in channel 1 (500-530 nm) reflected lipid droplet accumulation. […] The ratio of the total intensity in PMT channel 1 over total intensity of channel 3 was also calculated. Percent activity was computed relative to an internal control (100% inhibited lipid droplet deposition due to the presence of 20 uM Triacsin C), which was added to 32 wells/plate.
# [1] = measured here: cell count channel max response
# [2] = measured here: lipid channel max response
Structure (SMILES),"activity change, negative = inhibition (at 25.7 µM (top of the series))",max response [1],max response [2],"activity change, negative = inhibition (at 57.5 µM (top of the series))"
O=P1(NCCCl)OCCCN1CCCl (stereo unspecified),-0.105% (inactive),-5.65%,-6.2%,–
O=c1[nH]c2ccccc2n1CCCN1CCC(n2c(=O)[nH]c3cc(Cl)ccc32)CC1,0.586% (inactive),2.1% and 12.4% and -15.6%,4.47% and 17.4% and -21%,4.6% (inactive) and -5.66% (inactive)
CNCCCN1c2ccccc2CCc2ccccc21,-4.5% (inactive),-2.23% and 21.3%,-6.66% and 25.9%,0.465% (inactive)
CN1CCN(C2=Nc3cc(Cl)ccc3Nc3ccccc32)CC1,0.266% (inactive),-21%,-18.6%,–
CN(C)CCN(C)CCc1ccc(Cl)c(Cl)c1,–,4.07%,4.59%,-1.09% (inactive)
Oc1cccc2cccnc12,–,-2.95%,3.47%,3.44% (inactive)
Cc1ccc(S(=O)(=O)N[C@@H](CCCCN)C(=O)CCl)cc1,–,1.11%,0.09%,-0.107% (inactive)
CCCC(C)(COC(N)=O)COC(=O)NC(C)C (stereo unspecified),–,20.3% and 29.2%,29.5% and 22.2%,3.44% (inactive) and -3.03% (inactive)
CCC(COC(=O)c1cc(OC)c(OC)c(OC)c1)(c1ccccc1)N(C)C (stereo unspecified),–,-7.6%,-1.9%,6.16% (inactive)
Cc1ccc(-c2nc3ccc(C)cn3c2CC(=O)N(C)C)cc1,–,1.87%,4.31%,1.62% (inactive)
CC(CCc1ccccc1)NC(C)C(O)c1ccc(O)cc1 (stereo unspecified),–,-1.34%,0.25%,1.71% (inactive)
NN=C(N)N,–,12.1% and -0.681%,15.5% and -2.91%,1.91% (inactive) and 1.41% (inactive)
NCC(O)c1ccc(O)cc1 (stereo unspecified),–,15.4%,23.7%,5.18% (inactive)
